Experimental data published in PubChem BioAssay (NCATS).
Where “and” joins values, the source holds several entries; their conditions need not be identical. Identical values can stand only once. Inconclusive results are not listed. Calls of active or inactive are those of the source. Unless noted, calls come from the whole dose curve; as a rule, active = well fitted curve in either direction with a large enough effect (not every such curve was filed as active); inconclusive = small, poorly fitted or top-dose-only effect, or another doubt; inactive = flat fitted curve, though single readings scatter.

Columns and labels:
[1] = AP1 Signaling Pathway (AID 357); conditions: ME-180 AP-1-bla reporter, EGF-induced, beta-lactamase ratio, 5 h;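 note: ME-180 reporter cells stimulated with EGF at its EC50 level; % is set by controls: 0 for no effect and ±100 for the full control effect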
Procedure, shortened: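 A ratiometric CCF4 readout (405 nm excitation; 460 and 530 nm emission) quantified AP-1-driven beta-lactamase in ME-180 cells after 5 h with compound and EC50 EGF; AC50 values were derived for activators and inhibitors.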

[2] = NFAT Signaling Pathway (AID 444); conditions: Jurkat NFAT-bla M1, carbachol, beta-lactamase ratio, 5 h;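 note: carbachol stimulus at about its EC50 of 1 µM final; % is set by controls: 0 for no effect and ±100 for the full control effect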
Procedure, shortened: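 Jurkat cells with NFAT-driven β-lactamase reporter and co-expressed M1 receptor, stimulated with carbachol (final 1 uM, ~EC50), compound titration, 5 h at 37 °C. CCF4 loaded 1 h at RT; 460/530 nm ratio gave %activity and AC50.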

[3] = target: Cytochrome P450 1A2 (Homo sapiens) (UniProt P05177); assay: p450-cyp1a2 (AID 410; calls by dose curve; note: potency is the fitted concentration of half-maximal effect;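 for activity change, negative = inhibition: -100% = full effect of reference inhibitor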); conditions: recombinant CYP1A2, luciferin-ME demethylation, luminescence; series mostly up to 25.6 µM
Sequence of Cytochrome P450 1A2 (Homo sapiens) (P05177 whole entry, looked up): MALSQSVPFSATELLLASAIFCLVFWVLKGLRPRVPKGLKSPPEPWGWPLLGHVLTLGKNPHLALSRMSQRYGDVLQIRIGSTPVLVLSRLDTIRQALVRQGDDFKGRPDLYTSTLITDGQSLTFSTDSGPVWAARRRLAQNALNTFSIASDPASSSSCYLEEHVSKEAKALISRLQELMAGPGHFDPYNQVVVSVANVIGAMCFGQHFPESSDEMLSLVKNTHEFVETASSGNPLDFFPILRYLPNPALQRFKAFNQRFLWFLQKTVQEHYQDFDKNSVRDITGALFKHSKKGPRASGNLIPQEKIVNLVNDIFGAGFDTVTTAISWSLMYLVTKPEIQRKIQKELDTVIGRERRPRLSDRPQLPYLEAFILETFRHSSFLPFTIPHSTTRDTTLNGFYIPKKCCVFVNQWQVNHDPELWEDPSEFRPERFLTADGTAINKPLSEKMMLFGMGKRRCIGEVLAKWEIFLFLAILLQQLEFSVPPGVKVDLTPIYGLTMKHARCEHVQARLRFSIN
Procedure, shortened: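 Human CYP1A2 (20nM) demethylated Luciferin-ME at its Km (100uM) in 100mM KPO4. After 10 min compound preincubation, NADPH regeneration ran the reaction 60 min at room temperature. Luciferin was read by luminescence, normalized to 57 uM furafylline.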

[4] = target: Glucocorticoid receptor (Homo sapiens) (UniProt P04150); assay: GR-GFP Redistribution (AID 450;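 active = compounds whose dose series gives a full or clear partial fitted curve of increased nuclear translocation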; note: potency is the fitted concentration of half-maximal effect); conditions: U2OS GR-GFP nuclear translocation, laser cytometry, 2 h
Sequence of Glucocorticoid receptor (Homo sapiens) (P04150 whole entry, looked up, the tested form may be a part): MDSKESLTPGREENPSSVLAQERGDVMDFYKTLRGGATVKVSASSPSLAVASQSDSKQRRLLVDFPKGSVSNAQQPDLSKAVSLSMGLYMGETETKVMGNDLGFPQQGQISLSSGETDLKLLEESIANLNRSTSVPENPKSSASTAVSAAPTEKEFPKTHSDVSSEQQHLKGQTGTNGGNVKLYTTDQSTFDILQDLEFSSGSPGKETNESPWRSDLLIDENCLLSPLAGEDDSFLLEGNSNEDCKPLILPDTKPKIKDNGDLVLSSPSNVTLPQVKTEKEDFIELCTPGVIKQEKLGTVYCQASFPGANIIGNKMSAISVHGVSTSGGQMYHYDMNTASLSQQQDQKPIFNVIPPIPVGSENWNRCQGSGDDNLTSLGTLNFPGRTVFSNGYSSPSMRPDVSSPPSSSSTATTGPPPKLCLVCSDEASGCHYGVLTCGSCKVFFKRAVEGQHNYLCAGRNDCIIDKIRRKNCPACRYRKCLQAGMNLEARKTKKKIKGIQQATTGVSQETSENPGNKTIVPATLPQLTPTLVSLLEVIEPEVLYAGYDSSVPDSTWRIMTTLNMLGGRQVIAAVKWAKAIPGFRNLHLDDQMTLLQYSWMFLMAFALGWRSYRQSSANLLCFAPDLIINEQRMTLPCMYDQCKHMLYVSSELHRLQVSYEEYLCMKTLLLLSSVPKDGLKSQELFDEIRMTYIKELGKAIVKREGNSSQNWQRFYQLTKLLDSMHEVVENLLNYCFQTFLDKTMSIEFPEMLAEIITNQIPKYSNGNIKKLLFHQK

[5] = target: Glucocorticoid receptor (Homo sapiens) (UniProt P04150); assay: GR-EFC Redistribution (AID 451; calls by dose curve; note: potency is the fitted concentration of half-maximal effect); conditions: CHO-K1 GR-EFC translocation, beta-gal luminescence, 2 h
Procedure, shortened: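 CHO-K1 cells expressing nuclear EA and GR-ED fragments of b-gal; compounds titrated up to 46 uM final, 2 h at 37 C. GR nuclear translocation read as complemented b-gal luminescence after 1 h RT detection.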

[6] = target: 3',5'-cyclic-AMP phosphodiesterase 4B (Homo sapiens) (UniProt Q07343); assay: qHTS Assay for Inhibitors of PDE-IV (AID 607; active = well fitted activation curve with a large enough effect in the main read-out, with a control signal flat, not every such curve was filed as active; note: % of control where 0% means no effect); conditions: HEK293 ACTOne CNG channel cells, membrane potential fluorescence; series mostly up to 22.9 µM
Sequence of 3',5'-cyclic-AMP phosphodiesterase 4B (Homo sapiens) (Q07343 whole entry, looked up): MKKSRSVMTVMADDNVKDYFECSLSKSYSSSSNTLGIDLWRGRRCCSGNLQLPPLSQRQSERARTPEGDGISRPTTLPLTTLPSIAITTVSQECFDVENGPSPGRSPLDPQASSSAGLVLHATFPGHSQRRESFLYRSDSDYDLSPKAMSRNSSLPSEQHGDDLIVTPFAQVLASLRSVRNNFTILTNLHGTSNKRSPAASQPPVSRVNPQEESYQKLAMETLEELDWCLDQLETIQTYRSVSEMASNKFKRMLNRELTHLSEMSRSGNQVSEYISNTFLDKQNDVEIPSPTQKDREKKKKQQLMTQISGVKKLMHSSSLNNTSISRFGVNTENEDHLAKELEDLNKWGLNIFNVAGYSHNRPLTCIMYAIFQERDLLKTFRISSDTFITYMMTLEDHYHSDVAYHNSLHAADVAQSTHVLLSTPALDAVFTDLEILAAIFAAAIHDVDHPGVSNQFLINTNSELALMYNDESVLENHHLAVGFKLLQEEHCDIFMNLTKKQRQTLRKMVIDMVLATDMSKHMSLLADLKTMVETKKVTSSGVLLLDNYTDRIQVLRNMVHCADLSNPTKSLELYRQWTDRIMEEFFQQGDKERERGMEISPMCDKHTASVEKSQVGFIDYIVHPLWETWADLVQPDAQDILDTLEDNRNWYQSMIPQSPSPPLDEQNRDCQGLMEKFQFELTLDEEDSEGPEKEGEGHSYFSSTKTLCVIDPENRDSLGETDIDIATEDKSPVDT
Procedure, shortened: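 Live HEK293 cells with a modified cyclic nucleotide-gated (CNG) channel report intracellular cAMP via membrane-potential dye fluorescence (ex 535/em 590 nm). Endogenous PDE-IV was targeted. Compounds were tested at up to 22.9 uM final; RO 20-1724 100 uM served as control.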

[7] = Stat Signaling Pathway (AID 446); conditions: ME-180 (cervical carcinoma) SIE beta-lactamase reporter, IL-6 stimulated, 5 h;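 note: ME-180 cervical cancer cells given 40 pM IL-6 alongside compound; SIE-controlled beta-lactamase reporter measured as 460/530 nm FRET emission ratio; % is set by controls: 0 for no effect and ±100 for the full control effect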
Procedure, shortened: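 IL-6/STAT signaling read in ME-180 cells via an SIE beta-lactamase reporter. Stimulus was 40 pM IL-6 (its AC50) for 5 hrs, so both activation and inhibition register.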

[8] = target: Mitogen-activated protein kinase 10 (Mus musculus) (UniProt Q61831); assay: JNK3 AlphaScreen Assay (AID 530); conditions: JNK3 lysate, c-Jun phosphorylation; series mostly up to 57.1 µM;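 note: kinase came from lysate of stimulated human HepG2 cells; signal reports phosphorylation of biotinylated GST-cJun 1-79 at Ser73 with 10 µM ATP; % is set by controls: 0 for no effect and ±100 for the full control effect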
Procedure, shortened: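 qHTS format: compounds tested as titrations against IL-1beta/TNF-alpha-activated HepG2 lysate JNK3 with biotin-GST-cJun substrate and 10 uM ATP at room temperature. Loss of anti-phospho-cJun AlphaScreen signal indicates inhibition.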

[9] = target: Lysosomal acid glucosylceramidase (Homo sapiens) (UniProt P04062); assay: Glucocerebrosidase-p2 (AID 348; in the data active = potency below about 10 µM; note: potency is the fitted concentration of half-maximal effect); conditions: purified GBA, blue fluorogenic substrate, 40 min
Sequence of Lysosomal acid glucosylceramidase (Homo sapiens) (P04062 whole entry, looked up): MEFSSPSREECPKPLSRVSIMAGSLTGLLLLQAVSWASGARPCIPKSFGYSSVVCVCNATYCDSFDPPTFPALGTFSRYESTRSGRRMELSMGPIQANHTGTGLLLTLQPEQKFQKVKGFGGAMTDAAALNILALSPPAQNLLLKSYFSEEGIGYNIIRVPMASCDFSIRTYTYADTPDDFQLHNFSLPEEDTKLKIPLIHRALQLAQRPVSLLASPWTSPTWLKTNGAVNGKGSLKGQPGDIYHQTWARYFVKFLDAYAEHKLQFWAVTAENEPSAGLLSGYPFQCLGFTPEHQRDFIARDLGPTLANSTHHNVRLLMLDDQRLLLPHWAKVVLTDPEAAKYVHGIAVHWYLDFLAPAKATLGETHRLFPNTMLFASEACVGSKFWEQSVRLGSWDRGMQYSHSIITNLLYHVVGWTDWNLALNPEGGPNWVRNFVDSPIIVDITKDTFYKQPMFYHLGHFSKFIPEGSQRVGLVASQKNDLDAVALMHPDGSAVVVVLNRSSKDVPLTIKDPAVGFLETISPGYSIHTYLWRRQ
Procedure, shortened: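 Compounds titrated from 0.6 nM upwards against 0.2 nM enzyme in pH 5.9 citric acid/KH2PO4, taurocholate, tween-20; blue fluorogenic substrate 80 uM, 40 min room temperature, stopped and read Ex 365/Em 440 for AC50.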

[10] = Cell Viability - BJ (AID 421; calls by dose curve;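 note: potency is the fitted concentration of half-maximal effect; cells exposed to compound for 40 hours at 37 °C before readout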); conditions: BJ fibroblast viability, qHTS
Procedure, shortened: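 Quantitative HTS: ATP depletion in BJ cells after 40 hr compound exposure in complete culture medium, detected with CellTiter-Glo; AC50 from standard Hill fits.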

[11] = Cell Viability - Jurkat (AID 426;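 active = dose-dependent loss of cell ATP signal giving a full or clear fitted curve, ranked by lower potency value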; note: potency is the fitted concentration of half-maximal effect); conditions: qHTS
Procedure, shortened: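 Jurkat (clone E6-1, human T-cell leukemia) cells, 5000/well in complete medium, were exposed to compound for 40 hr at 37 °C. Viability was read as intracellular ATP by CellTiter-Glo luminescence; AC50 came from Hill fits of concentration-response data.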

[12] = Cell Viability - Hek293 (AID 427;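 active = compounds whose dose-response curve shows a full or clear partial loss of cell viability, called from curve shape rather than a numeric limit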;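 note: potency is the fitted concentration of half-maximal effect; cells exposed to compound for 40 hours at 37 °C before reading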); conditions: qHTS
Procedure, shortened: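 AC50 values derive from Hill-modelled concentration-response of ATP-based luminescence, normalized between DMSO-only and 100 uM tamoxifen controls. Cells were exposed in complete culture medium for 40 hr at 37 °C before detection.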

[13] = Cell Viability - HepG2 (AID 433; calls by dose curve;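 note: potency is the fitted concentration of half-maximal effect; potency for ATP loss meaning cytotoxicity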); conditions: qHTS
Procedure, shortened: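 Cytotoxicity read as ATP loss (CellTiter-Glo luminescence) after 40 hr compound exposure of HepG2, 1500 cells/well, 37 °C. AC50 by Hill equation; 0% set by DMSO, 100% inhibition by 100 uM tamoxifen.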

[14] = Cell Viability - N2a (AID 540; active = well fitted curve in the direction sought with a large enough effect; an effect the other way counts as inactive or inconclusive;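 note: plate controls were DMSO alone for no effect and tamoxifen control for full effect; nearly all actives have a fitted effect of over 45% in size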); conditions: N2a mouse neuroblastoma cell viability; activity change, negative = cytotoxicity: at 92.2 µM (top of the series)
Procedure, shortened: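 Mouse neuroblastoma N2a cells (1500/well) were preincubated 5 hr at 37 °C, then exposed to compounds for 40 hr at 37 °C in complete medium. Viability was read as intracellular ATP by CellTiter-Glo luminescence; AC50 from Hill fits.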

[15] = Cell Viability - NIH 3T3 (AID 541; active = well fitted curve in the direction sought with a large enough effect; an effect the other way counts as inactive or inconclusive;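 note: plate controls were DMSO alone for no effect and tamoxifen positive control for full effect; nearly all actives have a fitted effect of over 25% in size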); conditions: NIH 3T3 cell viability, qHTS; activity change, negative = cytotoxicity: at 92.2 µM (top of the series)
Procedure, shortened: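 NIH 3T3 mouse embryo fibroblasts (1000 cells/well) were plated in complete medium and treated with compound for 40 hr at 37 °C. Viability was read as intracellular ATP by CellTiter-Glo luminescence; AC50 values came from Hill-equation fits of concentration-response data.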

[16] = Cell Viability - HUV-EC-C (AID 542; active = well fitted curve in the direction sought with a large enough effect; an effect the other way counts as inactive or inconclusive; note: % is set by controls: 0 for no effect and ±100 for the full control effect; nearly all actives have a fitted effect of over 35% in size); conditions: HUV-EC-C endothelial cell viability, qHTS; series mostly up to 92.2 µM
Procedure, shortened: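 HUV-EC-C normal human vascular endothelial cells, 1000 cells/well, pre-incubated 5 hr at 37 °C, then exposed to compounds for 40 hr at 37 °C in complete medium. Viability measured as intracellular ATP by CellTiter-Glo luminescence; AC50 from Hill fits.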

[17] = Cell Viability - H-4-II-E (AID 543; active = well fitted curve in the direction sought with a large enough effect; an effect the other way counts as inactive or inconclusive; note: % is set by controls: 0 for no effect and ±100 for the full control effect; nearly all actives have a fitted effect of over 35% in size); conditions: H-4-II-E rat hepatoma viability; series mostly up to 92.2 µM
Procedure, shortened: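 Rat hepatoma H-4-II-E cells (1500/well) were plated, incubated 5 hr at 37 °C, then exposed to compounds for 40 hr at 37 °C. Cellular ATP was read by CellTiter-Glo luminescence; AC50 came from Hill-equation fits of concentration-response data.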

[18] = Cell Viability - SH-SY5Y (AID 544; active = well fitted curve in the direction sought with a large enough effect; an effect the other way counts as inactive or inconclusive;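 note: 0% = DMSO alone and -100% = 100 µM tamoxifen; nearly all actives have a fitted effect of over 55% in size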); conditions: SH-SY5Y neuroblastoma cell viability; series mostly up to 92.2 µM
Procedure, shortened: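 Human neuroblastoma SH-SY5Y cells (1500/well) in complete medium were exposed to compounds for 40 hr at 37 °C; intracellular ATP was then quantified by CellTiter-Glo luminescence after 20 min at room temperature. AC50 came from Hill-equation concentration-response fits.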

[19] = Cell Viability - Renal Proximal Tubule (AID 545; active = well fitted curve in the direction sought with a large enough effect; an effect the other way counts as inactive or inconclusive;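 note: 0% = DMSO only and -100% = 100 µM tamoxifen; nearly all actives have a fitted effect of over 40% in size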); conditions: renal proximal tubule cells viability, primary cells of rat origin; series mostly up to 91.7 µM
Procedure, shortened: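 Viability taken as intracellular ATP (CellTiter-Glo luminescence) after 40 hr, 37 °C compound treatment of primary proximal tubule cells from rat kidney, 1000 cells/well; Hill-equation fits of qHTS concentration-response data gave AC50.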

[20] = Cell Viability - Mesenchymal (AID 546; active = well fitted curve in the direction sought with a large enough effect; an effect the other way counts as inactive or inconclusive;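 note: cells exposed to compound for 40 hours before reading; 0% = DMSO only and -100% = 100 µM tamoxifen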); conditions: mesenchymal cells viability, qHTS; series mostly up to 91.7 µM
Procedure, shortened: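 Human kidney mesenchymal cells from normal renal glomeruli, 1000 cells/well, rested 5 hr at 37 °C, then treated 40 hr at 37 °C in complete medium. Cellular ATP read by CellTiter-Glo luminescence; AC50 from Hill-equation fits.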

C[C@@H]1C[C@H]2[C@@H]3C[C@H](F)C4=CC(=O)C=C[C@]4(C)[C@@]3(F)[C@@H](O)C[C@]2(C)[C@@]1(O)C(=O)CO
inactive: activity change, negative = inhibition ([1]; at 17.2 µM (top of the series)) -11.1% | activity change, negative = inhibition ([2]; at 17.2 µM (top of the series)) -28.6%

CC1=C(CC(=O)O)c2cc(F)ccc2/C1=C\c1ccc(S(C)=O)cc1 (stereo not drawn)
active: Potency [3] 12.6 µM and 3.98 µM
inactive: activity change, negative = inhibition ([1]; at 17.2 µM (top of the series)) 6.13% | activity change, negative = inhibition ([1]; at 38 µM (top of the series)) -0.0105% | activity change, negative = inhibition ([2]; at 38 µM (top of the series)) 2.92% | Potency [4] > 46 µM and > 20.6 µM | Potency [5] > 46 µM and > 20.6 µM | outcome [6]

CCN(CC)CCNC(=O)c1cc(Cl)c(N)cc1OC
active: Potency [3] 15.8 µM
inactive: activity change, negative = inhibition ([1]; at 17.2 µM (top of the series)) 0.248% and 1.7% | activity change, negative = inhibition ([1]; at 38 µM (top of the series)) 17% | activity change, negative = inhibition ([2]; at 17.2 µM (top of the series)) -0.325% and -6.2% | activity change, negative = inhibition ([2]; at 38 µM (top of the series)) 4.1% | activity, negative = inhibition ([7]; at 17.2 µM (top of the series)) 16.4% and -2.07% | activity, negative = inhibition ([7]; at 38 µM (top of the series)) -26.6% | Potency [8] | outcome [6]

CCN(CC)CCOC(=O)C1(C2CCCCC2)CCCCC1
inactive: activity change, negative = inhibition ([1]; at 17.2 µM (top of the series)) 21% | activity change, negative = inhibition ([1]; at 38 µM (top of the series)) 20.8% | Potency [8] | outcome [6]
active: activity change, negative = inhibition ([2]; at 17.2 µM (top of the series)) -68.8% | activity change, negative = inhibition ([2]; at 38 µM (top of the series)) -63.7%

CCCCN(CCCC)CCCOC(=O)c1ccc(N)cc1
inactive: activity change, negative = inhibition ([1]; at 17.2 µM (top of the series)) -6.24% and -3.31% | Potency [4] > 20.6 µM | Potency [5] > 20.6 µM | Potency [8]
active: Potency [3] 10 µM

Cc1cccc(Nc2cc(Cl)nc(SCC(=O)O)n2)c1C
inactive: Potency [9] > 11.4 µM | activity change, negative = inhibition ([1]; at 7.69 µM (top of the series)) 3.12% | Potency [3] | activity change, negative = inhibition ([2]; at 7.69 µM (top of the series)) 11.7% | Potency [4] > 46 µM | Potency [5] > 46 µM and > 9.22 µM | activity change, negative = inhibition [8] 0.662% [at 11.4 µM] | outcome [6]

CCCCOC(=O)c1ccc(O)cc1
active: Potency [3] 0.0794 µM
inactive: activity change, negative = inhibition ([1]; at 17.2 µM (top of the series)) -21.4% | Potency [10] > 92 µM | Potency [11] > 92 µM | Potency [12] > 92 µM | Potency [13] > 92 µM | activity change, negative = inhibition ([2]; at 17.2 µM (top of the series)) -15% | activity, negative = inhibition ([7]; at 17.2 µM (top of the series)) -9.98% | Potency [4] > 20.6 µM | Potency [5] > 20.6 µM | Potency [8] | activity change, negative = cytotoxicity [14] 2.23% | Potency [15] | Potency [16] | Potency [17] | Potency [18] | Potency [19] | outcome [20] | outcome [6]

N=c1c[n+](N2CCOCC2)[n-]o1
inactive: activity change, negative = inhibition ([1]; at 17.2 µM (top of the series)) 18.9% | activity change, negative = inhibition ([1]; at 38 µM (top of the series)) 9.68% | activity change, negative = inhibition ([2]; at 38 µM (top of the series)) 3.52% | Potency [4] > 46 µM and > 20.6 µM | Potency [5] > 46 µM | Potency [8] | outcome [6]
